Test results as given in PubChem BioAssay.

tested on: Inhibin beta A chain (activin A); experiment: INHBA (activin A) binders on microarrays, primary screen, biochemical, small-molecule microarray, 635 nm fluorescence scan (AID 1107); details: small-molecule microarray binding, higher = more signal;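 note: mouse activin A protein probed at 4.33 µg/mL on printed slides; score merges bound-protein fluorescence near 667 nm with spot signal-to-noise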

Compound	composite z-score
C=CCC(OC(C)=O)[C@@H]1[C@@H](N(Cc2ccc(-c3ccccc3)cc2)C(=O)c2ccc(-c3ccccc3)cc2)c2cc(OCCCO)ccc2N1C(=O)c1ccc2ccccc2c1 (stereo not given in full)	0.82
CCOC(=O)C[C@H]1[C@H](OC(=O)c2cc3ccccc3oc2=O)[C@@H](NC(=O)c2ccc3ccccc3n2)c2cc(OCCCO)ccc2N1C(=O)Cc1ccc(OC)cc1	0.288
Cc1ccc(S[C@]2(C(=O)NCC(F)(F)F)CC(=O)N(Cc3cc(C(F)(F)F)cc(C(F)(F)F)c3)[C@@H]2c2ccc(CO)cc2)cc1	-0.45
COC(=O)[C@@]1(Cc2ccc(OC)cc2)[C@H]2c3cc(C(=O)N4CCCC4)n(CCc4c[nH]c5ccc(O)cc45)c3C[C@H]2CN1C(=O)c1ccccc1	1.51
NC(=O)[C@@]1(Cc2ccccc2)COC(c2ccc(OCCCO)cc2)=N1	0.663
COCCOC(=O)N1C(=O)[C@@]2(c3cc(C#CCCO)ccc31)[C@H](C(=O)Nc1nc3ccccc3s1)[C@H]1C(=O)O[C@H](c3ccccc3)[C@H](c3ccccc3)N1[C@@H]2c1ccc(O)cc1	0.211
COc1ccc([Si](C)(C)[C@@H]2[C@@H](CCO)O[C@]3(C(=O)N(Cc4ccccc4)c4ccc(N5CCOC5=O)cc43)[C@H]2C)cc1	0.729
C=C(/C(=C/C[C@H](OC(C)=O)c1ccc(CO)o1)c1cnc2ccccc2c1)C(C)C	1.52
COC(=O)[C@@]1(Cc2ccccc2)[C@H]2c3cc(C(=O)N4CCCC4)n(CCc4ccccn4)c3C[C@H]2CN1C(=O)c1ccccc1	1.11
COCC(=C=CC[C@H](O)c1ccc(OCCO)cc1)CCO	1.43
CCOC(=O)C1=C[C@@H](C(C)(C)C)N(S(=O)(=O)c2ccc(C)cc2)[C@H]1c1cccc2ccccc12	0.997
C=CC[C@@]1(C(=O)NCCCOC)N=C(c2ccc(OCCCO)cc2)O[C@@H]1c1ccccc1	0.923
[N-]=[N+]=Nc1ccccc1C[C@]1(C(=O)NCCN2CCOCC2)COC(c2ccc(OCCCO)cc2)=N1	0.472
Cc1ccc(F)cc1S(=O)(=O)N[C@@H]1CCN(Cc2ccc(Br)cc2)C1	0.359
OCCCC1=CC(c2ccc(CN3CCCC3)cc2)N(Cc2cc3c(cc2Br)OCO3)CC1 (stereo not given)	1.57
COC(=O)C1=CC(CCCO)=CC(c2ccc(CN3CCCC3)cc2)N(Cc2cccc(OC(F)(F)F)c2)C=C1C(=O)OC (stereo not given)	0.976
CC(CO)N1C(=O)[C@@H]2[C@H]3C(=O)OCC=C[C@H]3OC23C=CCN(Cn2nnc4ccccc42)C(=O)[C@@H]13 (stereo not given in full)	0.647
CC(C)NC(=O)[C@@]1(c2ccc([N+](=O)[O-])cc2)CC(=O)N(C2CCCCC2)[C@@H]1c1ccc(CO)cc1	-0.0249

Compound	composite z-score
O=C1CS(=O)(=O)C(c2cccc([N+](=O)[O-])c2)N1c1ccccc1 (stereo not given)	0.32
NC(=O)NCC#Cc1ccc2c(c1)[C@]1(C(=O)N2)[C@H](c2ccccc2OCCO)N2[C@H](c3ccccc3)[C@H](c3ccccc3)OC(=O)[C@H]2[C@@H]1C(=O)NC[C@H](O)c1ccccc1	0.472
CCCC[C@@H](O)C1=C(COc2ccccc2)C[C@H]2C(=O)N(Cc3ccccc3)C(=O)[C@H]2[C@H]1CO	0.526
COC(=O)[C@@]1(Cc2ccc(F)cc2)[C@H]2c3cc(C(=O)N(C)C)n(Cc4ccc(OC(F)(F)F)cc4)c3C[C@H]2CN1C(=O)c1ccccc1	0.401
COCCOC(=O)N1C(=O)[C@@]2(c3cc(C#CC4=CCCCC4)ccc31)[C@H](c1ccccc1OCCO)N1[C@H](c3ccccc3)[C@H](c3ccccc3)OC(=O)[C@H]1[C@@H]2C(=O)N1CCN(c2ncccn2)CC1	0.333
O=C1OCCC=C[C@H]2OC34C=CCN(c5ccc6ccccc6c5)C(=O)[C@H]3N(CCCO)C(=O)[C@@H]4C12 (stereo not given in full)	-2.42
CCCC=C(CCC)[C@@H](NS(=O)(=O)CC12CCC(CC1=O)C2(C)C)c1ccc(C(=O)OC)cc1 (stereo not given in full)	-0.0344
CC(C)[Si](C#C[Si](C(C)C)(C(C)C)C(C)C)(O[C@H](c1ccccc1)c1cn(Cc2ccccc2)nn1)C(C)C	0.218
C[N+](C)(C)CCCC[C@@H]1NC(=O)[C@@H]2C[C@H](C(=O)NCCCCCCN)[C@H](c3cccc(OCCO)c3)N2C1=O	1.4
COC(=O)[C@@H]1N=C(c2ccc(OCCCO)cc2)O[C@@H]1C	-0.004
Cc1ccc(N2C(=O)c3ccccc3[C@@H](C(=O)NCCCN(C)C)[C@@H]2c2ccc(CO)cc2)nc1	-0.153
C#CCN(Cc1ccccc1Br)[C@H](/C=C/c1ccccc1)[C@@H](O)Cc1ccccc1	1.35
COCCOC(=O)N1C(=O)[C@@]2(c3cc(C#CC4=CCCCC4)ccc31)[C@H](c1ccccc1OCCO)N1[C@H](c3ccccc3)[C@H](c3ccccc3)OC(=O)[C@H]1[C@@H]2C(=O)NC[C@H](O)c1ccccc1	0.755
NCCCCCCNC(=O)[C@@H]1C[C@@H]2C(=O)N[C@@H](CCCCN)C(=O)N2[C@@H]1c1ccc(O)cc1	0.899
C=CC[C@]1(C(=O)N2CCOCC2)COC(c2ccc(OCCCO)cc2)=N1	0.976
COc1ccc(C(=O)Nc2ccc(CN3C(=O)[C@]4(O[C@H](CC(=O)N5Cc6ccccc6C[C@H]5CO)[C@@H]([Si](C)(C)c5ccc(OC)cc5)[C@@H]4C)c4ccccc43)cc2)cc1	0.518
CCCNC(=O)[C@@H]1c2ccccc2C(=O)N(Cc2ccc(OC(F)(F)F)cc2)[C@H]1c1ccc(CO)cc1	0.0914
